Reference: PubChem BioAssay AID449743 (Southern Research Specialized Biocontainment Screening …, 2010)
Entries with a potency or affinity are not part of this list. The source made the active and inactive calls. No rule for the calls is given here.

Assay: PhoP regulon inhibitors in Salmonella Typhi, late-stage follow-up, GFP fluorescence, round 4, purified and synthesized compounds (AID 449743)
Settings: Salmonella Typhi PhoP-promoter GFP reporter, 4 h; series mostly up to 150 µM
For `S=C(NCc1ccc(Cl)cc1)Nc1ccc(I)cc1`, the outcome was “inactive”. In the case of `O=C(NC1CCCCC1)N1CCCN(Cc2ccccc2F)C1`, the outcome was “inactive”. With `S=C(NCc1ccc(Cl)cc1)Nc1ccccc1I` the outcome was “inactive”. For `S=C(NCc1ccccc1)NCc1ccc(Cl)cc1`, the outcome was “inactive”. With `S=C(NCc1ccc(Cl)cc1)NC1CCCCC1` the outcome was “inactive”. With `S=C(NCc1ccc(Cl)cc1)Nc1ccccc1Br` the outcome was “inactive”. For `S=C(NCc1ccc(Cl)cc1)Nc1ccccn1`, the outcome was “inactive”. With `S=C(NCc1ccc(Cl)cc1)NN1CCOCC1` the outcome was “inactive”. In the case of `O=C(Nc1ccc(Cl)cc1)N1CCCN(Cc2cccc(F)c2)C1`, the outcome was “inactive”. With `N#Cc1ccc(CN2CCCN(C(=O)Nc3ccc(Cl)cc3)C2)cc1` the outcome was “inactive”. With `CN1CCN(C(=S)NCc2ccc(Cl)cc2)CC1` the outcome was “inactive”. For `FC(F)(F)c1ccccc1NC(=S)NCc1ccc(Cl)cc1`, the outcome was “inactive”. In the case of `S=C(NCc1ccc(Cl)cc1)NC1CCOCC1`, the outcome was “inactive”. In the case of `O=C(Nc1ccc(Cl)cc1)N1CCN(Cc2ccccc2F)C1`, the outcome was “inactive”. With `O=C(Nc1ccc(Cl)cc1)N1CCCN(Cc2cccc(Br)c2)C1` the outcome was “inactive”. With `FC(F)(F)c1ccc(NC(=S)NCc2ccc(Cl)cc2)cc1` the outcome was “inactive”. In the case of `Cc1ccccc1NC(=O)N1CCCN(Cc2ccccc2F)C1`, the outcome was “inactive”. For `S=C(NCc1ccc(Cl)cc1)Nc1ccncn1`, the outcome was “inactive”. With `S=C(NCc1ccc(Cl)cc1)Nc1cccc(Br)c1` the outcome was “inactive”.
